# Measured values from PubChem BioAssay (NCATS).
# Values joined by “and” are separate entries in the source; they are usually repeats but may differ in a detail not shown here. Identical values can stand only once. Unmarked numbers belong to inactive results. Results filed as inconclusive are left out. Entries that show only a call come without a potency. Active and inactive are the calls of the source. Calls follow the shape of the dose curve; as a rule, active = well fitted curve in the direction sought with a large enough effect; inconclusive = small, poorly fitted or top-dose-only effect, or another doubt; inactive = no such curve, though single readings can be large; an effect the other way counts as inactive or inconclusive.
# Columns and labels:
# [1] = Confirmatory screen NINDS Rhodamine qHTS for Zika virus inhibitors (AID 1347161); also: nearly all actives have a fitted effect of over 60% in size; also: potency is read from the fitted curve at half-maximal effect;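 as to activity change, negative = inhibition: purified Zika NS2B-NS3 protease with linked NS2B cofactor domain and Rhodamine110 peptide substrate; series mostly up to about 110 µM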
# Method in brief: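 Aprotinin served as in-plate control. Conditions: 25 nM linked NS2B-NS3, pH 8.0 Tris buffer, titrated compounds, 15 min preincubation and 15 min reaction with 1.5 microM Rhod110 substrate at room temperature.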
# [2] = test system: Zika virus NS2B-NS3 protease (linked); assay: 384 well plate NINDS AMC confirmatory qHTS for Zika virus inhibitors (AID 1347163); details: Recombinant NS2B-NS3 protease, Ac-VKTGKR-AMC fluorescence; also: potency is read from the fitted curve at half-maximal effect; nearly all actives have a fitted effect of over 50% in size
# Method in brief: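 Linked NS2B-NS3 protease (final 5 nM, 30 nM or 60 nM) was preincubated with compounds (final up to 1 mM) for ~15 minutes. Ac-VKTGKR-AMC substrate (final 30 microM) then reacted for 25 minutes at room temperature in the dark. Fluorescence (ex 355/em 460 nm) was normalized to no-enzyme and no-inhibitor controls.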
# [3] = test system: Zika virus NS2B-NS3 protease (linked construct); assay: 384 well plate NINDS Rhodamine confirmatory qHTS for Zika virus inhibitors (AID 1347164); details: rhodamine-110 peptide substrate fluorescence;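 also: fluorescence from protease cleavage of Ac-LKRR-rhodamine 110 substrate; potency is read from the fitted curve at half-maximal effect; nearly all actives have a fitted effect of over 65% in size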
# Method in brief: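 Fluorescence read at ex 485 nm/em 538 nm, 25 min after adding 10 microM Ac-LKRR-Rd substrate at room temperature in the dark; signal normalized to no-enzyme and no-inhibitor controls. Enzyme final 5, 30 or 60 nM; compounds, ~15 min preincubation.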
# [4] = test system: Zika virus NS2B-NS3 protease (unlinked complex); assay: Primary screen GU Rhodamine qHTS for Zika virus inhibitors: Unlinked NS2B-NS3 protease assay (AID 1347159); also: nearly all actives have a fitted effect of over 60% in size; also: potency is read from the fitted curve at half-maximal effect
# Method in brief: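 Percent inhibition derives from the 15-min fluorescence change (ex 480, em 540 nm), normalized to no-enzyme and no-inhibitor wells. Reactions contained 25 nM NS2B-NS3 complex and 1.5 microM substrate in 10 mM Tris-HCl pH 8.0.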
# [5] = Tertiary RLuc qRT-PCR qHTS assay for Zika virus inhibitors (AID 1347169); also: nearly all actives have a fitted effect of over 55% in size; also: potency is read from the fitted curve at half-maximal effect; as to activity change, negative = inhibition: top concentration of the series differs between compounds
# Method in brief: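 Luminescence read-out: live-cell Renilla luciferase substrate applied to infected Vero cells, signal measured after 1-1.5 hrs. Cells had received compound before ZIKV-RLuc (Cambodian strain, MOI 1-2) infection and were incubated 48-72 hrs at 37 degrees C.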
# [6] = qHTS to identify inhibitors of the type 1 interferon - major histocompatibility complex class I in skeletal muscle: primary screen against the NCATS Pharmaceutical Collection (AID 1347407);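 also: luminescence of HiBiT knocked into endogenous HLA-B as interferon-induced MHC class I level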
# Method in brief: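 HLA-B HiBiT myoblasts, dexamethasone-free growth medium + 4 ng/ml IFN-b; compounds pinned 1 h after seeding, […] from 46 uM; 24 h, 37 C, 5% CO2; lytic HiBiT detection, 10 min RT, luminescence.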
# [7] = qHTS to identify inhibitors of the type 1 interferon - major histocompatibility complex class I in skeletal muscle: primary screen against the NCATS LOPAC collection (AID 1347405);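 also: lytic HiBiT luminescence reporting HLA-B protein level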
# Method in brief: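 CRISPR-engineered immortalized human myoblasts (C25cl48) with HiBiT fused to endogenous HLA-B*08:01, stimulated with 4 ng/ml IFN-beta. LOPAC compounds tested as a 7-point 1:4.3 titration (top 46 uM final), 24 h at 37 C; lytic HiBiT luminescence read.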
# [8] = qHTS for inhibitors of adenylyl cyclases using a fission yeast platform: a pilot screen against the NCATS LOPAC library (AID 1347410)
# Method in brief: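 Read-out: fbp1-GFP fluorescence by laser scanning cytometry (488 nm laser), a gain of signal when AC/cAMP-PKA signalling is inhibited. Strain CHP2027 expressing AC9, GNAS and PDE4D2; compounds at up to 57 µM; 18 h, 30C.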
# [9] = Vero cells viability qHTS for Zika virus inhibitors (AID 1347167)
# Method in brief: (§1)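 Cells seeded at 2.5 x 10^5 cells/mL in DMEM with 4% FBS and attached overnight at 37 degrees C, then exposed to compound for 24 to 48 hours. Viability read as ATP content by CellTiter Glo luminescence.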
# [10] = HepG2 cells viability qHTS for Zika virus inhibitors (AID 1347168)
# Method in brief: as §1
smiles,measurement,setting,value
CC1(C)C(\C=C/C=C\C=C/C=C2/N(CCCCS(=O)(=O)O)c3ccc4ccccc4c3C2(C)C)=[N+](CCCCS(=O)(=O)[O-])c2ccc3ccccc3c21,Potency,[1],5.62 µM (active)
same,Potency,[2],39.8 µM (active)
same,Potency,[3],4.47 µM (active)
C/C(=C\C(=O)OCCCCCCCCC(=O)O)C[C@@H]1OC[C@H](C[C@@H]2O[C@H]2[C@@H](C)[C@H](C)O)[C@@H](O)[C@H]1O,Potency,[4],inactive
CC(C)(C)CC(C)(C)c1cc(Cc2cc(C(C)(C)CC(C)(C)C)cc(-n3nc4ccccc4n3)c2O)c(O)c(-n2nc3ccccc3n2)c1,Potency,[1],inactive
same,"activity change, negative = inhibition",[5],-2.91% [at 1.74 µM]
C=C1[C@H](CO)[C@@H](O)C[C@@H]1n1cnc2c(=O)[nH]c(N)nc21,Potency,[4],inactive
COc1ccc2nc(NC(=O)Nc3ccccc3)sc2c1,outcome,[6],inactive
CC(=O)Oc1cccc2c1C(=O)c1c(OC(C)=O)cc(C(=O)O)cc1C2=O,outcome,[6],inactive
CC(=O)Nc1ccc(NC(=S)NC(=O)c2ccc(C(C)(C)C)cc2)cc1,Potency,[4],inactive
Cc1cc(-c2ccc(N=Nc3c(S(=O)(=O)O)cc4cc(S(=O)(=O)O)cc(N)c4c3O)c(C)c2)ccc1N=Nc1c(S(=O)(=O)O)cc2cc(S(=O)(=O)O)cc(N)c2c1O,Potency,[1],2.24 µM (active)
same,Potency,[2],20 µM (active)
same,Potency,[3],7.94 µM (active)
same,Potency,[5],inactive
CN(C)CCCSc1ccccc1NC(=O)/C=C/c1ccccc1,outcome,[6],inactive
CO[C@H]1C[C@@H]2CC[C@@H](C)[C@@](O)(O2)C(=O)C(=O)N2CCCC[C@H]2C(=O)O[C@H]([C@H](C)C[C@@H]2CC[C@@H](OC(=O)C(C)(CO)CO)[C@H](OC)C2)CC(=O)[C@H](C)/C=C(\C)[C@@H](O)[C@@H](OC)C(=O)[C@H](C)C[C@H](C)/C=C/C=C/C=C/1C,Potency,[4],inactive
O=C(O)CCC(=O)c1ccc(-c2ccccc2)cc1,outcome,[6],inactive
N[C@@H](Cc1cc(I)c(Oc2ccc(O)c(I)c2)c(I)c1)C(=O)O,Potency,[4],14.1 µM (active)
same,Potency,[1],inactive
same,"activity change, negative = inhibition",[5],35% [at 3.57 µM]
CCN(CC)CCOCCOC(=O)C(CC)(CC)c1ccccc1,Potency,[4],inactive
C=C1CC[C@H](O)CC1=C/C=C1\CCC[C@]2(C)[C@@H]([C@H](C)/C=C/[C@H](C)C(C)C)CC[C@@H]12,Potency,[4],11.2 µM (active)
Oc1ccc(/C=C/c2cc(O)cc(O)c2)cc1,outcome,[7],inactive
same,outcome,[6],inactive
same,outcome,[8],inactive
COc1ccc(C[C@H](C)NC[C@@H](O)c2ccc(O)c(NC=O)c2)cc1,Potency,[4],inactive
O=C1c2ccccc2C(=O)c2c1ccc(O)c2O,outcome,[6],inactive
Cc1cc(-c2ccc(N=Nc3ccc4c(S(=O)(=O)O)cc(S(=O)(=O)O)c(N)c4c3O)c(C)c2)ccc1N=Nc1ccc2c(S(=O)(=O)O)cc(S(=O)(=O)O)c(N)c2c1O,Potency,[2],5.62 µM (active)
same,Potency,[3],8.91 µM (active)
same,Potency,[5],inactive
O=C(O)Cc1cc(I)c(Oc2ccc(O)c(I)c2)c(I)c1,Potency,[4],7.08 µM (active)
same,Potency,[1],2.21 µM (active) and 7.94 µM (active)
same,Potency,[2],2.82 µM (active)
same,Potency,[3],3.16 µM (active)
same,outcome,[9],inactive
same,outcome,[10],inactive
same,"activity change, negative = inhibition",[5],45.7% [at 0.566 µM]
CC(C)(C)c1ccc(CN2CCN(C(c3ccccc3)c3ccc(Cl)cc3)CC2)cc1 (configuration not stated),Potency,[4],inactive
CO[C@H]1C[C@H](O[C@@H]2/C(C)=C/C[C@@H]3C[C@@H](C[C@]4(CC[C@H](C)[C@@H](C5CCCCC5)O4)O3)OC(=O)[C@@H]3C=C(C)/C(=N/O)[C@H]4OC/C(=C\C=C\[C@@H]2C)[C@]43O)O[C@@H](C)[C@@H]1O,Potency,[1],inactive
same,outcome,[9],inactive
same,outcome,[10],inactive
same,Potency,[5],inactive
O=C(OCc1ccccc1)c1ccc(O)cc1,outcome,[6],inactive
C[C@H]1O[C@@H](O[C@H]2[C@@H](O)C[C@H](O[C@H]3[C@@H](O)C[C@H](O[C@H]4CC[C@@]5(C)[C@H](CC[C@@H]6[C@@H]5C[C@@H](O)[C@]5(C)[C@@H](C7=CC(=O)OC7)CC[C@]65O)C4)O[C@@H]3C)O[C@@H]2C)C[C@H](O)[C@@H]1O,Potency,[4],inactive
same,outcome,[9],inactive
same,Potency,[5],0.38 µM (active)
Nc1ccc(N=Nc2ccccc2)c(N)n1,outcome,[6],inactive
